Test results reported in PubChem BioAssay.

experiment: binders of probe aFSTL3 on microarray, primary screen, stem cell growth factor project, biochemical, small-molecule microarray, fluorescence 635/667 (AID 1064); details: higher = more signal;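 further: measures binding of the biotinylated anti-FSTL3 antibody to printed compounds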

Row | Compound | composite z-score
1 | COC(=O)[C@@]1(Cc2ccccc2)[C@H]2c3cc(C(=O)N4CCCC4)n(Cc4ccc(OC(F)(F)F)cc4)c3C[C@H]2CN1C(=O)c1ccccc1 | 1.38
2 | CO[C@H]1O[C@H](CO)[C@@H](OC(=O)c2ccc(Br)cc2)[C@@H]2OC(=O)[C@H](Cc3cccc(Br)c3)C/C=C/C[C@@H](Cc3cccc(Br)c3)C(=O)O[C@@H]12 | 0.174
3 | Cc1ccc(N2C(=O)c3ccccc3[C@](C)(C(=O)NC(C)C)[C@@H]2c2ccc(CO)cc2)nc1 | 1.57
4 | NC(=O)[C@@H]1[C@H]2C(=O)O[C@H](c3ccccc3)[C@H](c3ccccc3)N2[C@H](c2ccccc2OCCO)[C@@]12C(=O)Nc1ccc(C#CCCO)cc12 | -0.159
5 | O=C1O[C@H](c2ccccc2)[C@H](c2ccccc2)N2[C@H]1[C@@H](C(=O)N1CCN(c3ncccn3)CC1)[C@]1(C(=O)Nc3ccc(C#CCCO)cc31)[C@H]2c1ccc(OCCO)cc1 | 0.0379
6 | CCCC=C(CCC)[C@@H](NS(=O)(=O)c1cccc2cccnc12)c1ccc(C(=O)OC)cc1 | 3.16
